# Assay results taken from the supplement of paper PMC12645437, “Orthogonal IMiD-Degron Pairs Induce Selective Protein Degradation in Cells” (ACS Chemical Biology, 2025).
# The full ranking holds about 8,300 sequences; the median of “log2 fold change of degron read counts, EGFP-low vs EGFP+ sorted cells (limma voom), compound-induced degradation” is about -1.1, and the highest 2% start at about 3.2. For the sample, the highest values were picked, then their nearest neighbours and some sequences at random.
# T1: CRBN, Q96SW2
# T1 chain: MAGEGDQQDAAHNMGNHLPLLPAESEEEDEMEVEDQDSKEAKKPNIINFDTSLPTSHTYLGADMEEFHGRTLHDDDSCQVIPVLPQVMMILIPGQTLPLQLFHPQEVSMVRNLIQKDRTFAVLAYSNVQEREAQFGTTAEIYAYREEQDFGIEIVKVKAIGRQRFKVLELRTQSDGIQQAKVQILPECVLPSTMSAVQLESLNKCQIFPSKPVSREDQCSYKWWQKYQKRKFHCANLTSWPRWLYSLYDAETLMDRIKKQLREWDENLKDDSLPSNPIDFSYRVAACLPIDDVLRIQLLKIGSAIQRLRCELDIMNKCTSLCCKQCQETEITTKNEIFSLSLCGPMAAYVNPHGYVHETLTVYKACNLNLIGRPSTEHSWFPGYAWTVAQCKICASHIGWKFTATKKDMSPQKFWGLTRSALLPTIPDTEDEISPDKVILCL
# B1: 46F_47G_49E_50Q_52G_53A_54K_55F_67L_, Q9UKT9 (peptide)
# chain: FGCEQCGAKFTQKGNLLRHIKL
# B2: 46F_47L_49P_50V_52G_53A_54E_55F_67L_, Q9UKT9 (peptide)
# chain: FLCPVCGAEFTQKGNLLRHIKL
# B3: 46F_47C_49P_50Q_52G_53A_54N_55F_67L_, Q9UKT9 (peptide)
# chain: FCCPQCGANFTQKGNLLRHIKL
# B4: 46F_47M_49N_50Q_52G_53H_54W_55F_67L_, Q9UKT9 (peptide)
# chain: FMCNQCGHWFTQKGNLLRHIKL
# B5: 46F_47D_49N_50Q_52G_53A_54N_55F_67L_, Q9UKT9 (peptide)
# chain: FDCNQCGANFTQKGNLLRHIKL
# B6: 46F_47N_49E_50I_52G_53A_54R_55F_67L_, Q9UKT9 (peptide)
# chain: FNCEICGARFTQKGNLLRHIKL
# B7: 46F_47S_49E_50I_52G_53A_54L_55F_67L_, Q9UKT9 (peptide)
# chain: FSCEICGALFTQKGNLLRHIKL
# B8: 46F_47G_49E_50I_52G_53A_54R_55F_67L_, Q9UKT9 (peptide)
# chain: FGCEICGARFTQKGNLLRHIKL
# B9: 46F_47S_49E_50I_52G_53A_54R_55F_67L_, Q9UKT9 (peptide)
# chain: FSCEICGARFTQKGNLLRHIKL
# B10: 46F_47C_49E_50I_52G_53A_54R_55F_67L_, Q9UKT9 (peptide)
# chain: FCCEICGARFTQKGNLLRHIKL
# B11: 46F_47K_49E_50I_52G_53A_54R_55F_67L_, Q9UKT9 (peptide)
# chain: FKCEICGARFTQKGNLLRHIKL
# Target: T1, CRBN, Q96SW2
# Assay: log2 fold change of degron read counts, EGFP-low vs EGFP+ sorted cells (limma voom), compound-induced degradation; higher = more compound-induced degradation of the degron-EGFP fusion; degrons are variants of IKZF1/3 zinc finger 2; compound dose not given here
# Details: Jurkat, 18 h
# Method: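 Pooled library of 8380 IKZF3 ZF2 degron mutants (positions 146-167 varied within the IKZF3 130-189 degron; only the varied core is printed, flanks not printed) fused to EGFP with IRES-mCherry, lentivirally expressed in Jurkat cells. mCherry+ cells were treated with one IMiD compound for 18 h (dose not stated) and FACS-sorted into EGFP-low and EGFP+ populations. Degron sequences were counted by NGS, and log2FC (EGFP-low vs EGFP+) was estimated by limma voom over 3 biological replicates.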
# [1] = compound: compound 19 (5-tert-butyl-thalidomide)
# [2] = compound: compound 22 (5-morpholino-thalidomide)
# [3] = compound: compound 33 (diphenyl IMiD analogue)
# 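Further: pooled lentiviral library of zinc finger degron-EGFP fusions in mCherry-positive Jurkat cells, FACS-sorted after compound exposure, with degron abundance counted by next-generation sequencing.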
Sequence,log2 fold change of degron read counts [1],log2 fold change of degron read counts [2],log2 fold change of degron read counts [3],log2 fold change of degron read counts (compound: thalidomide)
B1,0.32,-2.26,-2.15,-0.779
B2,-0.14,-1.09,1.21,1.24
B3,-0.811,-1.28,0.128,-0.853
B4,-2.24,-2.49,-2.26,-2.73
B5,-2.41,-2.24,-2.07,-2.31
B6,2.49,0.909,-0.686,0.645
B7,0.851,0.0276,2.41,-0.115
B8,3.15,2.26,-0.576,1.48
B9,3.25,2.89,0.489,2.12
B10,3.25,3.01,1.66,3.08
B11,-1.5,-3.6,-3.25,-1.17
